# From PubChem BioAssay
# Only some compounds are listed: those with a hit (about 3% of all), similar ones and a draw of the others.
# FBPA coupling cs – qHTS Assay for Inhibitors of Fructose-1,6-bisphosphate Aldolase from Giardia Lamblia: Coupling assay counterscreen; coupling enzyme system counterscreen, AmpLite Red fluorescence; activity change, negative = inhibition, % at 58.2 µM, hits read low; hit rate 0.67% among 290,000; AID 2472, 2010; in the data active = activity change below about -30%
#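 Coupling enzymes only (glyceraldehyde-3-phosphate) + compound, at 57.5 uM final, 10 min RT; add substrate/coupling/AmpLite Red mix, 20 min RT; fluorescence ex 525/em 598 nm. Actives flag coupling-system interference.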
# Tau ThT inhib – qHTS for Inhibitors of Tau Fibril Formation, Thioflavin T Binding; recombinant tau K18 P301L, heparin-induced fibrillization, ThT fluorescence; Potency, µM (doses to about 57.4 µM), for inactives: at the highest dose activity, negative = inhibition, usual class: inhibitors; hit rate 2.1% among 270,000; note: potency is the fitted concentration of half-maximal effect; nearly all actives have a fitted effect of over 55% in size
# Target sequence (P10636 561-689 P618L limits assumed): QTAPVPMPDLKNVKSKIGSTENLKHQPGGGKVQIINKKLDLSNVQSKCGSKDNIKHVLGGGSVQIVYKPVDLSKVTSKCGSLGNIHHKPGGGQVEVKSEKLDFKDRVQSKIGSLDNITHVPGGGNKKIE
#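 K18 P301L tau (15 uM + 0.24 uM Alexa 594-tagged), heparin 20 uM, NaOAc pH 7, 6 h 37 C; ThT 30 uM, 1 h RT, ex 450/em 510 nm.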
# JMJD2E inh – qHTS Assay for Inhibitors of Human Jumonji Domain Containing 2E (JMJD2E). Lysine-specific demethylase 4E (Homo sapiens), B2RXH2. JMJD2E catalytic domain, FDH-coupled NADH fluorescence (FDH is formaldehyde dehydrogenase). Potency, µM (top dose mostly 57.1 µM), for inactives: at the highest dose activity change, negative = inhibition, usual class: inhibitors. hit rate 1.6% among 230,000; active = well fitted inhibition curve with a large enough effect, not every such curve was filed as active; inconclusive = small, poorly fitted or top-dose-only effect, or another doubt; inactive = no such curve, though single readings can be large or run the other way;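 note: potency is the fitted concentration of half-maximal effect; 0% = wells with enzyme and -100% = buffer wells without enzyme; nearly all actives have a fitted effect of over 50% in size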
# Target sequence (B2RXH2 1-337 limits assumed): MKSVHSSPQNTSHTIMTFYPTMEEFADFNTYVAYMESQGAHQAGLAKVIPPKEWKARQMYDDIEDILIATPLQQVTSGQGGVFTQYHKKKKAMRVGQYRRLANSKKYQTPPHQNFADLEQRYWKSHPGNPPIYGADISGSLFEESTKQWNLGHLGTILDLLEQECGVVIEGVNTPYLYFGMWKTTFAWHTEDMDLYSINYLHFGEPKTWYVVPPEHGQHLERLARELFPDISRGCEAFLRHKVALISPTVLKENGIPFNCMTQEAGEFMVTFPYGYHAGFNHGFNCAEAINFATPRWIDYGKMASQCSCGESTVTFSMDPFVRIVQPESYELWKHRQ
# Tau FP inhib – qHTS for Inhibitors of Tau Fibril Formation, Fluorescence Polarization | Microtubule-associated protein tau (Homo sapiens), P10636 | K18 P301L tau heparin fibrillization, Alexa594 FP, 6 h | Potency, µM (top dose mostly 57.7 µM), for inactives: at the highest dose activity, negative = inhibition, most hits filed as inhibitors | hit rate 0.39% among 280,000 | AID 1468, 2008; note: potency is the fitted concentration of half-maximal effect; nearly all actives have a fitted effect of over 55% in size
#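 Recombinant K18 P301L […], labeled with Alexa 594 at 0.24 uM over 15 uM unlabeled; heparin inducer 20 uM final; 37 C, 6 hr; FP endpoint.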
# Tau fluor cs – Counterscreen qHTS for Inhibitors of Tau Fibril Formation, Fluorescence Polarization; tau K18 P301L (four-repeat tau fragment) Alexa594 fluorescence, heparin fibrillization; hit rate 0.93% among 280,000; Potency, µM (top dose mostly 57.7 µM), for inactives: at the top dose activity change, negative = decrease; note: potency is the fitted concentration of half-maximal effect; nearly all actives have a fitted effect of over 55% in size
#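 Human K18 P301L tau (15 uM unlabeled plus 0.24 uM Alexa 594-labeled, final) in 100 mM sodium acetate pH 7 was mixed with compound and 20 uM heparin and incubated 6 hr at 37 C.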
# The depositor's hits bear a star; ? = inconclusive; / = not tested or not shown; ! = repeats disagree; [ ] = remark or other dose. Unless noted, calls come from the whole dose curve; as a rule, active = well fitted curve in the direction sought with a large enough effect; inconclusive = small, poorly fitted or top-dose-only effect, or another doubt; inactive = no such curve, though single readings can be large; an effect the other way counts as inactive or inconclusive. Unless noted, % is set by controls: 0 for no effect and ±100 for the full control effect.
SMILES,FBPA coupling cs,Tau ThT inhib,JMJD2E inh,Tau FP inhib,Tau fluor cs
CCCCNC(=O)NS(=O)(=O)c1ccc(CO)cc1,-1,/,/,/,/
Cc1ccc2c(c1)CCCN2C(=O)Nc1ccc2c(c1)OCO2,-40*,?,?,7%,-19%
CC1(OC(=O)C2CCCC2)C(=O)C=C2C=C(c3ccsc3)OC=C2C1=O (configuration not stated),-11,16µM*,-2%,?,?
CCc1ccc(NC(=O)CSc2nc3ncccc3[nH]2)cc1,/,-6%,/,3%,-10%
Cc1nn(C)c2c1c(C(F)(F)F)cc(=O)n2C(C)C(=O)Nc1ccccc1F (configuration not stated),/,0%,/,4%,-8%
O=[N+]([O-])c1ccc(O)c(Nc2ncnc3ccccc23)c1,1,-16%,-11%,16%,-17%
CC(=O)c1cc2c(cc1N/C(=N/S(=O)(=O)c1ccc(F)cc1)c1ccccc1)OCO2,/,3%,/,1%,-7%
N#Cc1c(N)nc(N2CCCC2)c(C#N)c1-c1ccc(Cl)cc1,0,4%,?,?,-6%
O=S(=O)(NCCNC/C=C/c1ccc(Br)cc1)c1cccc2cnccc12,/,-5%,-3%,?,-24%
CN1c2ccccc2C(C)(C)C12C=Nc1c(ccc3ccccc13)O2 (configuration not stated),-78*,32µM*,25µM*,?,?
Nc1ccc(S(=O)(=O)c2cccc(N)c2)cc1,-1,-12%,-9%,6%,-3%
COc1cc(/C=C2\CC/C(=C\c3cc(OC)c(O)c(OC)c3)C2=O)cc(OC)c1O,-34*,6.3µM*,?,?,14µM*[quencher]
O=C(Nc1ccc(Oc2ccc3c(c2)C(=O)N(c2ccc(O)cc2)C3=O)cc1)c1cccs1,0,1%,-2%,14µM*,2%
COc1cccc(NS(=O)(=O)c2ccc3c(c2)C2C=CCC2C(c2ccc(C(=O)O)cc2)N3)c1 (configuration not stated),-6,14µM*,?,?,13µM*[quencher]
COC(=O)C(N)Cc1ccc(O)c(O)c1 (configuration not stated),-7,?,14µM*,1%,-13%
CC(=O)N(C1=C(N2CCOCC2)C(=O)c2ccccc2C1=O)c1ccc(C(=O)O)cc1,-54*,14µM*,10µM*,?,18µM*[quencher]
O=C(Nc1cc(Cl)cc(Cl)c1)c1cccc(OC(F)F)c1,-3,?,-6%,20µM*,?
COc1ccc(Cn2c(O)c(C=Nc3ccc(O)cc3)c3ccccc3c2=O)cc1,1,?,-11%,?,4.5µM*[quencher]
CCOC(=O)c1[nH]c(C)c(C(=O)OC)c1C,-1,-8%,-5%,0%,-11%
Cc1ccc(/C=C2\SC(=S)N(NS(=O)(=O)c3ccc(C)cc3)C2=O)cc1,0,/,/,/,/
N/C(=N\OC(=O)c1ccc(Cl)c([N+](=O)[O-])c1)c1ccccn1,3,8.9µM*,-13%,-7%,?
N#CC1=C2SCN(c3ccccc3)CN2C(=O)CC1c1c(Cl)cccc1Cl (configuration not stated),1,32µM*,8.9µM*,25µM*,-30%
Nc1c(SCCC(=O)O)ccc2c1C(=O)c1ccccc1C2=O,7,/,/,/,/
COc1ccc2nc(SCC(=O)Nc3ccc4c(c3)OCCO4)[nH]c2c1,0,?,8%,3%,-28%
COc1ccc(OC)c(C2CC(=O)NC(SC)=C2C#N)c1 (configuration not stated),2,-11%,0%,-10%,-8%
SMILES,FBPA coupling cs,Tau ThT inhib,JMJD2E inh,Tau FP inhib,Tau fluor cs
O=S(=O)(Nc1cccc2cccnc12)c1ccccc1O,-37*,/,/,/,/
CCCN(CCC)S(=O)(=O)c1ccc(NC(=O)c2cc(C(=O)OC)cc([N+](=O)[O-])c2)cc1,-2,-3%,3%,13%,8.9µM*[quencher]
COc1ccc(-c2[nH]c(-c3cc(OC)c4c(c3)OCO4)nc2-c2ccccc2)cc1,-2,?,?,?,13µM*[quencher]
O=C(Nc1ccc(Cl)cc1)/C(=C/c1ccc([N+](=O)[O-])cc1)c1nc2ccccc2s1,2,14µM*,?,?,-25%
Cc1cc(/C=N/n2cnnc2)c(O)c([N+](=O)[O-])c1,1,4µM*,-1%,11%,-6%
NS(=O)(=O)c1ccc(CCNC(=O)CNCCc2ccc(C(F)(F)F)cc2)cc1,1,/,/,/,/
COc1cc(/C=C/C(=O)c2ccc(Cl)s2)cc(OC)c1O,-2,14µM*,-13%,5%,?
Cc1ccc(S(=O)(=O)N[C@H]2COC(=O)[C@H](C)COC(=O)[C@H](C)NC(=O)C/C=C\[C@H]2C)cc1,3,1%[11.5 µM],/,-2%[11.6 µM],0%[11.6 µM]
O=C(Cc1ccccc1)N/N=C/C=C/c1ccccc1[N+](=O)[O-],2,-4%,5%,-12%,-3%
N#Cc1ccccc1/C=N/Nc1nc(-c2ccccc2)c2cc(Br)ccc2n1,2,?,?,-9%,-22%
Cc1cccc(Nc2nc(N)c([N+](=O)[O-])c(NCCO)n2)c1,1,?,2%,15%,4%
Oc1c(/C=N/c2ncn[nH]2)ccc2ccccc12,-29,28µM*,-24%,?,-27%
Cc1ccc(-c2nn3c(=O)cc(CN4CCN(C(=O)/C=C/c5ccccc5)CC4)nc3s2)cc1,/,?,/,-5%,1%
CC1CCN(c2nn3c(=O)c(C(=O)NCCc4ccccc4)cnc3s2)CC1,/,-6%,/,4%,-8%
CCOc1ccc(N=Nc2c(=O)[nH]n3c(=O)cc(C)[nH]c23)cc1,3,3.5µM*,-11%,8%,-13%
Cc1ccc(N=Nc2c(C)[nH][nH]c2=O)c(C)c1,3,8.9µM*,-3%,-6%,-23%
CCN1C(=O)c2ccccc2S(=O)c2ccc(C(=O)N3CCN(c4ccc(F)cc4)CC3)cc21 (configuration not stated),/,-15%,/,5%,-17%
CCCSC1=N/C(=C\C=C\c2ccco2)C(=O)S1,0,14µM*,8.9µM*,?,?
COC(=O)c1c(-c2ccc(C(C)(C)C)cc2)csc1NC(=O)C1C2CCC(O2)C1C(=O)O (configuration not stated),9,?,16µM*,-13%,-5%
COC(=O)CCC(=O)OC1(C)C(=O)C=C2C=C(C3CC3)N(C3CCCC3)C=C2C1=O (configuration not stated),-35*!,-8%[11.5 µM],-14%[11.4 µM],-5%[11.6 µM],-7%[11.6 µM]
O=C(NNC(=S)Nc1ccc(Cl)cc1Cl)c1ccc(N2CCOCC2)c([N+](=O)[O-])c1,4,5µM*,3%,?,?
Cc1cc(C)c(N(Cc2ccccc2)S(=O)(=O)c2ccc(OCCNC(=O)c3cc4ccccc4o3)cc2)c(C(=O)NO)c1,4,/,/,/,/
